# Laboratory results: PubChem BioAssay
# The source made the active and inactive calls.
# Assay: JC-1 mitochondrial signal, unstimulated adipocytes – cell-based, JC-1 fluorescence, 3T3-L1 adipocytes, 24 h, 100 nL compound, profiling panel (AID 1168)
# Conditions: JC-1 mitochondrial fluorescence, higher = more signal, called active from +8 up or from −8 down
# Note: test concentration not given here.
row,SMILES,z-score
1,CN1C(=O)C2C=CC(C(O)c3cccc4ccccc34)N(N3CCCCC3)C2C1=O (stereo not given),-1.53 (inactive)
2,C=CCOC(=O)[C@H]1[C@@H]2C(=O)O[C@@H](c3ccccc3)[C@@H](c3ccccc3)N2[C@@H](c2ccc(OCCOC(=O)[C@@H]3C[C@@H]4C(=O)N5CCC[C@H]5C(=O)N4[C@@H]3c3ccc(O)cc3)cc2)[C@]12C(=O)Nc1ccc(I)cc12,0.88 (inactive)
3,O=C1C2C=CC(C(O)c3ccccc3)N(Nc3ccccc3F)C2C(=O)N1c1ccccc1 (stereo not given),-0.0776 (inactive)
4,CN(C)c1ccc(C(O)C2C=CC3C(=O)N(c4ccccc4)C(=O)C3N2Nc2ccc([N+](=O)[O-])cc2)cc1 (stereo not given),-2.19 (inactive)
5,[N-]=[N+]=NCc1ccccc1[C@H]1OC(c2ccc(OCCCO)cc2)=N[C@@]1(CCS(=O)(=O)c1ccccc1)C(=O)N1CCCCC1,1.04 (inactive)
6,C=CCOC(=O)[C@H]1[C@@H]2C(=O)O[C@@H](c3ccccc3)[C@@H](c3ccccc3)N2[C@@H](c2ccc(OCCOC(=O)[C@@H]3C[C@@H]4C(=O)N[C@@H](CCCCNC(C)=O)C(=O)N4[C@@H]3c3ccc(O)cc3)cc2)[C@]12C(=O)Nc1ccc(I)cc12,2.24 (inactive)
7,COc1cc2c(cc1OC)CN(C(=O)[C@@H]1[C@H]3C(=O)O[C@H](c4ccccc4)[C@H](c4ccccc4)N3[C@H](c3ccc(OCCO)cc3)[C@@]13C(=O)Nc1ccc(C#CC4(O)CCCCCC4)cc13)CC2,0.601 (inactive)
8,C=C(/C(=C/C[C@H](OC(C)=O)c1ccccc1OCCO)c1cc(C(=O)OC)ccc1OC)C(C)C,1.16 (inactive)
9,CCOC(=O)C[C@H]1[C@H](OC(=O)c2cc3ccccc3oc2=O)[C@@H](NC(=O)c2ccc(-c3ccccc3)cc2)c2cc(OCCCO)ccc2N1C(=O)c1ccc2ccccc2n1,-0.023 (inactive)
10,CN(C)CCCCNC(=O)[C@@H]1C[C@@H]2C(=O)N[C@@H](Cc3ccccc3)C(=O)N2[C@@H]1c1cccc(OCCO)c1,0.76 (inactive)
11,COc1ccc([Si](C)(C)[C@@H]2[C@@H](CCO)O[C@]3(C(=O)N(Cc4ccc(N5CCCCC5=O)cc4)c4ccccc43)[C@H]2C)cc1,1.25 (inactive)
12,COCCOC(=O)N1C(=O)[C@@]2(c3cc(C#CC4=CCCCC4)ccc31)[C@H](c1ccccc1OCCO)N1[C@H](c3ccccc3)[C@H](c3ccccc3)OC(=O)[C@H]1[C@@H]2C(=O)Nc1nc2ccccc2s1,0.745 (inactive)
13,CCCCC(=C=CC[C@@H](O)c1ccccc1OCCO)C[C@@H](O)COCc1ccccc1,0.623 (inactive)
14,Cc1ccc(S[C@]2(C(=O)NCC(F)(F)F)CC(=O)N(Cc3ccccc3)[C@@H]2c2ccc(CO)cc2I)cc1,-0.68 (inactive)
15,O=C(NCC(F)(F)F)[C@@H]1c2ccccc2C(=O)N(Cc2cc(F)cc(C(F)(F)F)c2)[C@H]1c1ccc(CO)cc1,0.00233 (inactive)
16,C=C(CCCC)/C(=C/C[C@@H](OC(=O)c1ccncc1)c1ccccc1OCCO)c1cnc2ccccc2c1,-2 (inactive)
17,[N-]=[N+]=Nc1ccccc1C[C@]1(C(=O)N2CCOCC2)N=C(c2ccc(OCCCO)cc2)O[C@H]1c1ccccc1,1.18 (inactive)
18,CCCNC(=O)[C@@H]1c2ccccc2C(=O)N(C(C)C)[C@H]1c1ccc(CO)cc1,1.82 (inactive)
19,O=C1O[C@H](c2ccccc2)[C@H](c2ccccc2)N2[C@H]1[C@@H](C(=O)Nc1nc3ccccc3s1)[C@]1(C(=O)Nc3ccc(C#CC4(O)CCCCCC4)cc31)[C@H]2c1ccccc1OCCO,2.18 (inactive)
20,O=C1OCC=C[C@H]2OC34C=CCN(Cn5nnc6ccccc65)C(=O)[C@H]3N(CCCO)C(=O)[C@@H]4[C@@H]12 (stereo not given in full),0.904 (inactive)
21,COC(=O)[C@@]1(Cc2ccccc2)[C@H]2c3cc(C(=O)N(C)C)n(Cc4c(CO)[nH]cc(C)c4=O)c3C[C@H]2CN1C(=O)c1ccccc1,-0.235 (inactive)
22,COC(=O)[C@@]1(Cc2ccc(OC)cc2)[C@H]2c3cc(C(=O)N(C)C)n(Cc4ccc(Cl)c(C(F)(F)F)c4)c3C[C@H]2CN1C(=O)c1ccccc1,-0.938 (inactive)
23,C=CCNC(=O)[C@H]1[C@@H]2C(=O)O[C@@H](c3ccccc3)[C@@H](c3ccccc3)N2[C@@H](c2ccc(O)cc2)[C@]12C(=O)N(C(=O)OCCOC)c1ccccc12,0.0113 (inactive)
24,CCCCCCCCCCC(O)C1C=CC2C(=O)N(C)C(=O)C2N1NC(=O)OC(C)(C)C (stereo not given),-0.464 (inactive)
25,NC(N)=NCCCn1cc(CNC(=O)[C@@H](N)Cc2ccccc2)nn1,-0.283 (inactive)
26,CCOC(=O)C1CCCCN1 (stereo not given),0.121 (inactive)

# Assay: JC-1 mitochondrial signal, unstimulated myeloma cells – cell-based, JC-1 fluorescence, RPMI8226, 24 h, 100 nL compound, profiling panel (AID 1169)
# Conditions: JC-1 mitochondrial potential fluorescence, higher = more signal
row,SMILES,z-score
1,Cc1ccc(S[C@]2(C(=O)O)CC(=O)N(Cc3cc(C(F)(F)F)cc(C(F)(F)F)c3)[C@@H]2c2ccc(CO)cc2)cc1,0.83
2,CC(C)Cc1ccc(CN2CC[C@@H](NC(=O)Nc3ccccc3)C2)cc1,-1.11
3,C=CC1c2cc(O)c(OC)cc2CCN1Cc1cc2c(cc1Br)OCO2 (stereo not given),-0.743
4,O=C1O[C@H](c2ccccc2)[C@H](c2ccccc2)N2[C@H]1[C@@H](C(=O)N1CCN(c3ncccn3)CC1)[C@]1(C(=O)Nc3ccc(C#CC4(O)CCCCCC4)cc31)[C@H]2c1ccc(OCCO)cc1,-0.618
5,COC(=O)C(CC#Cc1ccc2c(c1)[C@]1(C(=O)N2)[C@H](c2ccccc2OCCO)N2[C@H](c3ccccc3)[C@H](c3ccccc3)OC(=O)[C@H]2[C@@H]1C(=O)NC[C@H](O)c1ccccc1)C(=O)OC,-1.11
6,Cc1ccccc1C(O)C1C=CC2C(=O)N(C)C(=O)C2N1N(c1ccccc1)c1ccccc1 (stereo not given),-0.217
7,CCC[C@@H]1C[C@@]1(CCC)[C@@H](NC(=O)OCc1ccccc1)c1ccc(-c2ccccc2)cc1,-0.325
8,CN(C)C(=O)C1N=C(c2ccc(OCCCO)cc2)N(c2ccccc2)O1 (stereo not given),-0.0214
9,O=C1O[C@H](c2ccccc2)[C@H](c2ccccc2)N2[C@H]1[C@@H](C(=O)O)[C@]1(C(=O)Nc3ccc(C#CC4=CCCCC4)cc31)[C@H]2c1ccc(O)cc1,-1.03
10,C=CCOC(=O)[C@H]1[C@@H]2C(=O)O[C@@H](c3ccccc3)[C@@H](c3ccccc3)N2[C@@H](c2ccc(OCCOC(=O)[C@H]3C[C@H]4C(=O)N[C@@H](CCCCNC(C)=O)C(=O)N4[C@H]3c3ccc(O)cc3)cc2)[C@]12C(=O)Nc1ccccc12,-0.748
11,CN1C(=O)C2C=CC(C(O)c3cccc4ccccc34)N(N3CCCCC3)C2C1=O (stereo not given),0.776
12,C=CCOC(=O)[C@H]1[C@@H]2C(=O)O[C@@H](c3ccccc3)[C@@H](c3ccccc3)N2[C@@H](c2ccc(OCCOC(=O)[C@@H]3C[C@@H]4C(=O)N5CCC[C@H]5C(=O)N4[C@@H]3c3ccc(O)cc3)cc2)[C@]12C(=O)Nc1ccc(I)cc12,-0.655
13,O=C1C2C=CC(C(O)c3ccccc3)N(Nc3ccccc3F)C2C(=O)N1c1ccccc1 (stereo not given),-1.04
14,CN(C)c1ccc(C(O)C2C=CC3C(=O)N(c4ccccc4)C(=O)C3N2Nc2ccc([N+](=O)[O-])cc2)cc1 (stereo not given),-0.296
15,[N-]=[N+]=NCc1ccccc1[C@H]1OC(c2ccc(OCCCO)cc2)=N[C@@]1(CCS(=O)(=O)c1ccccc1)C(=O)N1CCCCC1,-1.11
16,C=CCOC(=O)[C@H]1[C@@H]2C(=O)O[C@@H](c3ccccc3)[C@@H](c3ccccc3)N2[C@@H](c2ccc(OCCOC(=O)[C@@H]3C[C@@H]4C(=O)N[C@@H](CCCCNC(C)=O)C(=O)N4[C@@H]3c3ccc(O)cc3)cc2)[C@]12C(=O)Nc1ccc(I)cc12,-0.744
17,COc1cc2c(cc1OC)CN(C(=O)[C@@H]1[C@H]3C(=O)O[C@H](c4ccccc4)[C@H](c4ccccc4)N3[C@H](c3ccc(OCCO)cc3)[C@@]13C(=O)Nc1ccc(C#CC4(O)CCCCCC4)cc13)CC2,-0.831
18,C=C(/C(=C/C[C@H](OC(C)=O)c1ccccc1OCCO)c1cc(C(=O)OC)ccc1OC)C(C)C,0.0903
19,CCOC(=O)C[C@H]1[C@H](OC(=O)c2cc3ccccc3oc2=O)[C@@H](NC(=O)c2ccc(-c3ccccc3)cc2)c2cc(OCCCO)ccc2N1C(=O)c1ccc2ccccc2n1,0.174
20,CN(C)CCCCNC(=O)[C@@H]1C[C@@H]2C(=O)N[C@@H](Cc3ccccc3)C(=O)N2[C@@H]1c1cccc(OCCO)c1,-0.0777
21,COc1ccc([Si](C)(C)[C@@H]2[C@@H](CCO)O[C@]3(C(=O)N(Cc4ccc(N5CCCCC5=O)cc4)c4ccccc43)[C@H]2C)cc1,0.88
22,COCCOC(=O)N1C(=O)[C@@]2(c3cc(C#CC4=CCCCC4)ccc31)[C@H](c1ccccc1OCCO)N1[C@H](c3ccccc3)[C@H](c3ccccc3)OC(=O)[C@H]1[C@@H]2C(=O)Nc1nc2ccccc2s1,-0.759
23,CCCCC(=C=CC[C@@H](O)c1ccccc1OCCO)C[C@@H](O)COCc1ccccc1,-0.261
24,Cc1ccc(S[C@]2(C(=O)NCC(F)(F)F)CC(=O)N(Cc3ccccc3)[C@@H]2c2ccc(CO)cc2I)cc1,-0.797
25,O=C(NCC(F)(F)F)[C@@H]1c2ccccc2C(=O)N(Cc2cc(F)cc(C(F)(F)F)c2)[C@H]1c1ccc(CO)cc1,-0.656
26,C=C(CCCC)/C(=C/C[C@@H](OC(=O)c1ccncc1)c1ccccc1OCCO)c1cnc2ccccc2c1,-0.629
27,[N-]=[N+]=Nc1ccccc1C[C@]1(C(=O)N2CCOCC2)N=C(c2ccc(OCCCO)cc2)O[C@H]1c1ccccc1,-1.18
28,CCCNC(=O)[C@@H]1c2ccccc2C(=O)N(C(C)C)[C@H]1c1ccc(CO)cc1,-0.119
29,O=C1O[C@H](c2ccccc2)[C@H](c2ccccc2)N2[C@H]1[C@@H](C(=O)Nc1nc3ccccc3s1)[C@]1(C(=O)Nc3ccc(C#CC4(O)CCCCCC4)cc31)[C@H]2c1ccccc1OCCO,-0.951
